Substitutions are numbered along the chain they refer to.
Columns and labels:
Assay in all cases: yeast three-hybrid, YBZ-1, SC-Leu-His + 0.5 mM 3-AT, 4 days
Conditions in all cases: tags: N-Gal4 AD-HA kept; label: inside an RPR1-promoter hybrid RNA with tandem MS2 sites; ssRNA
PUM1 PUF domain R3-PFD = PUM1 PUF domain R3-PFD (Homo sapiens, UniProt Q14671 828-1176, C935P;R936F;Q939D)
Summary of the method: (§1)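 Sequencing with Illumina followed PCR amplification of the repeat regions from transformants grown four days on SC-Leu (input) or SC-Leu-His + 0.5 mM 3-AT (selection). The transformants were strain YBZ-1 with a LexA–MS2 coat fusion and a HIS3 reporter, carrying Pumilio-1 PUF domain libraries and matching RNA elements. The interaction score is the log change in variant frequency from input to selection, computed in log2 with a pseudocount of 1 for absent variants.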

PUM1 PUF domain R3-SRK = PUM1 PUF domain R3-SRK (Homo sapiens, UniProt Q14671 828-1176, C935S;Q939K)
Summary of the method: as §1

PUM1 PUF domain R3-IFR = PUM1 PUF domain R3-IFR (Homo sapiens, UniProt Q14671 828-1176, C935I;R936F;Q939R)
Summary of the method: as §1

PUM1 PUF domain R3-RRP = PUM1 PUF domain R3-RRP (Homo sapiens, UniProt Q14671 828-1176, C935R;Q939P)
Summary of the method: as §1

PUM1 PUF domain R7-LSV = PUM1 PUF domain R7-LSV (Homo sapiens, UniProt Q14671 828-1176, S1079L;N1080S;E1083V)
Summary of the method: as §1

PUM1 PUF domain R5-RRM = PUM1 PUF domain R5-RRM (Homo sapiens, UniProt Q14671 828-1176, C1007R;Q1011M)
Summary of the method: as §1

PUM1 PUF domain R5-KKD = PUM1 PUF domain R5-KKD (Homo sapiens, UniProt Q14671 828-1176, C1007K;R1008K;Q1011D)
Summary of the method: as §1

PUM1 PUF domain R2-RRT = PUM1 PUF domain R2-RRT (Homo sapiens, UniProt Q14671 828-1176, N899R;Y900R;Q903T)
Summary of the method: as §1

PUM1 PUF domain R2-MVW = PUM1 PUF domain R2-MVW (Homo sapiens, UniProt Q14671 828-1176, N899M;Y900V;Q903W)
Summary of the method: as §1

PUM1 PUF domain R2-KLS = PUM1 PUF domain R2-KLS (Homo sapiens, UniProt Q14671 828-1176, N899K;Y900L;Q903S)
Summary of the method: as §1

PUM1 PUF domain R4-ANA = PUM1 PUF domain R4-ANA (Homo sapiens, UniProt Q14671 828-1176, N971A;H972N;Q975A)
Summary of the method: as §1

PUM1 PUF domain R6-EWG = biological target: T1, PUM1 PUF domain R6-EWG (Homo sapiens, UniProt Q14671 828-1176, N1043E;Y1044W;Q1047G)
T1 sequence: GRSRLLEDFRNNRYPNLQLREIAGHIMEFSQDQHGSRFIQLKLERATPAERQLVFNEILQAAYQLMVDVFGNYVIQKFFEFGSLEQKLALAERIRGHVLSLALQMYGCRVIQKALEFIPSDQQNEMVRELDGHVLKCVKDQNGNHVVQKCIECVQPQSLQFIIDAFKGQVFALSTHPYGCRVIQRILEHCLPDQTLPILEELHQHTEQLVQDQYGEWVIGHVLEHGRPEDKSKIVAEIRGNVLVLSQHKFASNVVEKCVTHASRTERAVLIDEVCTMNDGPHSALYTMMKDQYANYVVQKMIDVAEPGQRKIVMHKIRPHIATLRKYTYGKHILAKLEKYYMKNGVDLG
Summary of the method: as §1

PUM1 PUF domain R6-VWM = biological target: T2, PUM1 PUF domain R6-VWM (Homo sapiens, UniProt Q14671 828-1176, N1043V;Y1044W;Q1047M)
T2 sequence: T1 sequence with E216V, G220M
Summary of the method: as §1

PUM1 PUF domain R5-GSE = PUM1 PUF domain R5-GSE (Homo sapiens, UniProt Q14671 828-1176, C1007G;R1008S;Q1011E)
Summary of the method: as §1

PUM1 PUF domain R6-AWR = biological target: T3, PUM1 PUF domain R6-AWR (Homo sapiens, UniProt Q14671 828-1176, N1043A;Y1044W;Q1047R)
T3 sequence: T1 sequence with E216A, G220R
Summary of the method: as §1

PUM1 PUF domain R8-QFR = PUM1 PUF domain R8-QFR (Homo sapiens, UniProt Q14671 828-1176, N1122Q;Y1123F;Q1126R)
Summary of the method: as §1

PUM1 PUF domain R8-QYP = PUM1 PUF domain R8-QYP (Homo sapiens, UniProt Q14671 828-1176, N1122Q;Q1126P)
Summary of the method: as §1

PUM1 PUF domain R8-RRR = PUM1 PUF domain R8-RRR (Homo sapiens, UniProt Q14671 828-1176, N1122R;Y1123R;Q1126R)
Summary of the method: as §1

PUM1 PUF domain R4-GND = PUM1 PUF domain R4-GND (Homo sapiens, UniProt Q14671 828-1176, N971G;H972N;Q975D)
Summary of the method: as §1

PUM1 PUF domain R4-QPA = PUM1 PUF domain R4-QPA (Homo sapiens, UniProt Q14671 828-1176, N971Q;H972P;Q975A)
Summary of the method: as §1

Sequence: GGCUAGAACUAGUGGAUCCCCCGGCGCCCGGCGGCUCGAGCCCGGGUAAGUGUAAUUAGUCUGCAUGCCGCCGGGCGCCAUGCCUGCAGGUCGACUCUAGAAAACAUG
- binding signal (PUM1 PUF domain R3-PFD): 4.25 log2 enrichment (interaction score)
- binding signal (PUM1 PUF domain R3-SRK): 2.4 log2 enrichment (interaction score)
- binding signal (PUM1 PUF domain R3-IFR): 3.8 log2 enrichment (interaction score)
- binding signal (PUM1 PUF domain R3-RRP): 4.3 log2 enrichment (interaction score)

Sequence: GGCUAGAACUAGUGGAUCCCCCGGCGCCCGGCGGCUCGAGCCCGGGUAAGUGUAAGUAGUCUGCAUGCCGCCGGGCGCCAUGCCUGCAGGUCGACUCUAGAAAACAUG
- binding signal (PUM1 PUF domain R3-IFR): 5.53 log2 enrichment (interaction score)

Sequence: GGCUAGAACUAGUGGAUCCCCCGGCGCCCGGCGGCUCGAGCCCGGGUAAGUUUAAAUAGUCUGCAUGCCGCCGGGCGCCAUGCCUGCAGGUCGACUCUAGAAAACAUG
- binding signal (PUM1 PUF domain R7-LSV): 4.05 log2 enrichment (interaction score)

Sequence: GGCUAGAACUAGUGGAUCCCCCGGCGCCCGGCGGCUCGAGCCCGGGUAAGUGUUAAUAGUCUGCAUGCCGCCGGGCGCCAUGCCUGCAGGUCGACUCUAGAAAACAUG
- binding signal (PUM1 PUF domain R5-RRM): 4.73 log2 enrichment (interaction score)

Sequence: GGCUAGAACUAGUGGAUCCCCCGGCGCCCGGCGGCUCGAGCCCGGGUAAGUGUCAAUAGUCUGCAUGCCGCCGGGCGCCAUGCCUGCAGGUCGACUCUAGAAAACAUG
- binding signal (PUM1 PUF domain R5-RRM): 4.35 log2 enrichment (interaction score)
- binding signal (PUM1 PUF domain R5-KKD): 3.56 log2 enrichment (interaction score)

Sequence: GGCUAGAACUAGUGGAUCCCCCGGCGCCCGGCGGCUCGAGCCCGGGUAAGUGUAAAGAGUCUGCAUGCCGCCGGGCGCCAUGCCUGCAGGUCGACUCUAGAAAACAUG
- binding signal (PUM1 PUF domain R2-RRT): 2.91 log2 enrichment (interaction score)
- binding signal (PUM1 PUF domain R2-MVW): 3.45 log2 enrichment (interaction score)
- binding signal (PUM1 PUF domain R2-KLS): 2.37 log2 enrichment (interaction score)

Sequence: GGCUAGAACUAGUGGAUCCCCCGGCGCCCGGCGGCUCGAGCCCGGGUAAGUGUACAUAGUCUGCAUGCCGCCGGGCGCCAUGCCUGCAGGUCGACUCUAGAAAACAUG
- binding signal (PUM1 PUF domain R4-ANA): 2.08 log2 enrichment (interaction score)

Sequence: GGCUAGAACUAGUGGAUCCCCCGGCGCCCGGCGGCUCGAGCCCGGGUAAGUGAAAAUAGUCUGCAUGCCGCCGGGCGCCAUGCCUGCAGGUCGACUCUAGAAAACAUG
- binding signal (PUM1 PUF domain R6-EWG): 1.75 log2 enrichment (interaction score)
- binding signal (PUM1 PUF domain R6-VWM): 6.06 log2 enrichment (interaction score)

Sequence: GGCUAGAACUAGUGGAUCCCCCGGCGCCCGGCGGCUCGAGCCCGGGUAAGUGUGAAUAGUCUGCAUGCCGCCGGGCGCCAUGCCUGCAGGUCGACUCUAGAAAACAUG
- binding signal (PUM1 PUF domain R5-RRM): 1.28 log2 enrichment (interaction score)
- binding signal (PUM1 PUF domain R5-GSE): 3.41 log2 enrichment (interaction score)

Sequence: GGCUAGAACUAGUGGAUCCCCCGGCGCCCGGCGGCUCGAGCCCGGGUAAGUGCAAAUAGUCUGCAUGCCGCCGGGCGCCAUGCCUGCAGGUCGACUCUAGAAAACAUG
- binding signal (PUM1 PUF domain R6-AWR): 2.34 log2 enrichment (interaction score)

Sequence: GGCUAGAACUAGUGGAUCCCCCGGCGCCCGGCGGCUCGAGCCCGGGUAAGUGUAAAUAGUCUGCAUGCCGCCGGGCGCCAUGCCUGCAGGUCGACUCUAGAAAACAUG
- binding signal (PUM1 PUF domain R3-PFD): 5.31 log2 enrichment (interaction score)
- binding signal (PUM1 PUF domain R5-RRM): 2.27 log2 enrichment (interaction score)
- binding signal (PUM1 PUF domain R6-AWR): 5.74 log2 enrichment (interaction score)
- binding signal (PUM1 PUF domain R6-EWG): 4.03 log2 enrichment (interaction score)
- binding signal (PUM1 PUF domain R6-VWM): 4.44 log2 enrichment (interaction score)
- binding signal (PUM1 PUF domain R8-QFR): 4.27 log2 enrichment (interaction score)
- binding signal (PUM1 PUF domain R8-QYP): 2.62 log2 enrichment (interaction score)
- binding signal (PUM1 PUF domain R8-RRR): 5.23 log2 enrichment (interaction score)

Sequence: GGCUAGAACUAGUGGAUCCCCCGGCGCCCGGCGGCUCGAGCCCGGGUAAGUGUAUAUAGUCUGCAUGCCGCCGGGCGCCAUGCCUGCAGGUCGACUCUAGAAAACAUG
- binding signal (PUM1 PUF domain R4-ANA): 3.28 log2 enrichment (interaction score)
- binding signal (PUM1 PUF domain R4-GND): 3.04 log2 enrichment (interaction score)
- binding signal (PUM1 PUF domain R4-QPA): 3.55 log2 enrichment (interaction score)

Sequence: GGCUAGAACUAGUGGAUCCCCCGGCGCCCGGCGGCUCGAGCCCGGGUAAGCGUAAAUAGUCUGCAUGCCGCCGGGCGCCAUGCCUGCAGGUCGACUCUAGAAAACAUG
- binding signal (PUM1 PUF domain R8-QFR): 5.16 log2 enrichment (interaction score)
- binding signal (PUM1 PUF domain R8-RRR): 5.62 log2 enrichment (interaction score)

— article PMC8384837, “Expanding the binding specificity for RNA recognition by a PUF domain”
